Measurements as given in PubChem BioAssay AID1508619 (National Center for Advancing Translational Sciences (NCATS), 2020).
Results filed as inconclusive are left out. Entries that show only a call come without a potency. The source made the active and inactive calls. The call rests on the fitted dose curve; in most records, active means well fitted inhibition curve with a large enough effect; inconclusive means small, poorly fitted or top-dose-only effect; inactive means no such curve, though single readings can be large or run the other way.

Assay: Counterscreen qHTS for Identification of Calcium Integrin Binding Protein 1 (CIB1) Competitor
Method in brief: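 Counterscreen FP assay: CIB1-GST 1 uM in 5 mM HEPES pH 7.4, 125 mM NaCl, 5 mM CaCl2, 0.01% Tween20, with compounds up to 114 uM for 15 min, then 100 nM FITC-labelled scrambled peptide, 15 min, polarization read ex 480/em 540.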
Potency means the concentration at half of the fitted maximal effect.

| SMILES | Potency |
| --- | --- |
| COC(=O)c1cc(Cl)ccc1NS(=O)(=O)C(F)(F)F | inactive |
| CC1(C)OB(c2ccc(O)c3ncc(N4CCNCC4)cc23)OC1(C)C | 20 µM (active) |
| Cc1cc2c(C(C)C)c(O)c(O)c(C=O)c2c(O)c1-c1c(C)cc2c(C(C)C)c(O)c(O)c(C=O)c2c1O | inactive |
| COC(=O)c1ccc2c(c1)S(=O)(=O)N=C2Sc1cc(C)ccc1C | inactive |
| CC(=O)NC(c1cccs1)c1cc(Br)c2cccnc2c1O (stereo not drawn) | inactive |
| CN1CCN(c2ccc(-c3cc(O)c4ncccc4c3)cc2)CC1 | inactive |
| C/C(=C\c1ccc2c(c1)OCO2)C1Nc2cccc3cccc(c23)N1 | 12.6 µM (active) |
| CC(C)(C)c1ccc(SC2=NS(=O)(=O)c3ccccc32)cc1 | inactive |
| CCOc1ccc(CCNC(C)=O)cc1OCC | inactive |
| OCc1ccc(-c2ccc(-c3ccc(CO)s3)o2)s1 | inactive |
| CS(=O)(=O)c1ccc(C(=O)OCC(=O)N2CCC(Cc3ccccc3)CC2)cc1[N+](=O)[O-] | inactive |
| O=C(O)c1ccccc1SC1=NS(=O)(=O)c2ccccc21 | inactive |
| O=C1c2ccccc2C(=O)c2c1ccc(O)c2O | 22.4 µM (active) |
| O=S(=O)(Nc1nccs1)c1ccc(NCc2cc(Cl)ccc2O)cc1 | inactive |
| CCc1ccc(C=C2SC(=S)NC2=O)cc1 | inactive |
| CC1(C)N=C(Nc2nc3ccccc3o2)NC2=C1C(=O)CCC2 | inactive |
| Oc1c(Cl)cc(Cl)c(Cl)c1Cc1c(O)c(Cl)cc(Cl)c1Cl | inactive |
| N#Cc1cnc(NS(=O)(=O)c2ccc(NC(=O)Cc3ccc(Cl)c(Cl)c3)cc2)s1 | inactive |
